The results in this text go back to publication PMC7862700, “An all-to-all approach to the identification of sequence-specific readers for epigenetic DNA modifications on cytosine”.

Holding throughout (test): DAPPL (digital affinity profiling via proximity ligation, sequencing); 10 mM Tris-HCl pH 7.5, 50 mM NaCl, 1 mM DTT, 4% glycerol, room temperature, 30 min; GST-TFs on glutathione beads, 16-mer random dsDNA library, 0.1% formaldehyde crosslink after washing; high values mean tight binding
Conditions in all cases: protein: recombinant; tags: N-terminal GST; dsDNA, one strand shown

One assay deals with T1, ELK1 (Homo sapiens, UniProt P19419 1-428).
T1 sequence: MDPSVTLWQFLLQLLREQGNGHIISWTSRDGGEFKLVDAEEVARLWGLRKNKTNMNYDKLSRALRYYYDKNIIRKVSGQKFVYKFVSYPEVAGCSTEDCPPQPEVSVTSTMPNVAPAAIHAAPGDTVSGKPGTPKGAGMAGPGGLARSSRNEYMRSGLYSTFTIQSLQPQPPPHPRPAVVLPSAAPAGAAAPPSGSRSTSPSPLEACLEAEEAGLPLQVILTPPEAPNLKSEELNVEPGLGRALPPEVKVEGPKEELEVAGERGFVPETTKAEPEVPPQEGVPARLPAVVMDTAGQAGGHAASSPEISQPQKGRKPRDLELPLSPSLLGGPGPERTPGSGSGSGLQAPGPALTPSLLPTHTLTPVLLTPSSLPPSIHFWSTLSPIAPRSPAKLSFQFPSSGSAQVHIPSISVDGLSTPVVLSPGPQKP
The method, boiled down:
(§1)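 GST fusions of human transcription factors were expressed in yeast and captured with glutathione beads. Once given DNA barcodes and pooled alongside a tag-only sample, they were incubated for 30 min at room temperature with 200 nmole of a random double-stranded 16-mer DNA library in Tris/NaCl/DTT/glycerol buffer, then washed, crosslinked (0.1% formaldehyde), proximity-ligated, PCR-amplified and sequenced on an Illumina NextSeq500. The binding signal of each hexamer is its read frequency for a factor divided by its frequency for the tag-only sample.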

The target of a further assay is T2, GABPA (Homo sapiens, UniProt Q06546 1-454).
T2 sequence: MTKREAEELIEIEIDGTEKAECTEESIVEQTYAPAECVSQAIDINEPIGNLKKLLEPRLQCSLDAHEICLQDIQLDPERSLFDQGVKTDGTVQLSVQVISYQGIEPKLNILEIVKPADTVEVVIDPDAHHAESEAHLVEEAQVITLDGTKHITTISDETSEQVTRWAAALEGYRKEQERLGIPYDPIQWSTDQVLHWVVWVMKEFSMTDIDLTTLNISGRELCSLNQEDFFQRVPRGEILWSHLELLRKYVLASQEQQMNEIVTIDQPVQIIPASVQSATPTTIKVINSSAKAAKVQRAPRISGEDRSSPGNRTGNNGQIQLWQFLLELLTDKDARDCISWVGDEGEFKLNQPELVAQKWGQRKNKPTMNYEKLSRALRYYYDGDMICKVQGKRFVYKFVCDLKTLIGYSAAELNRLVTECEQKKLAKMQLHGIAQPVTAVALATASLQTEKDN
The method, boiled down:
as §1

The target of a further assay is T3, ERG (Homo sapiens, UniProt P11308 1-479).
T3 sequence: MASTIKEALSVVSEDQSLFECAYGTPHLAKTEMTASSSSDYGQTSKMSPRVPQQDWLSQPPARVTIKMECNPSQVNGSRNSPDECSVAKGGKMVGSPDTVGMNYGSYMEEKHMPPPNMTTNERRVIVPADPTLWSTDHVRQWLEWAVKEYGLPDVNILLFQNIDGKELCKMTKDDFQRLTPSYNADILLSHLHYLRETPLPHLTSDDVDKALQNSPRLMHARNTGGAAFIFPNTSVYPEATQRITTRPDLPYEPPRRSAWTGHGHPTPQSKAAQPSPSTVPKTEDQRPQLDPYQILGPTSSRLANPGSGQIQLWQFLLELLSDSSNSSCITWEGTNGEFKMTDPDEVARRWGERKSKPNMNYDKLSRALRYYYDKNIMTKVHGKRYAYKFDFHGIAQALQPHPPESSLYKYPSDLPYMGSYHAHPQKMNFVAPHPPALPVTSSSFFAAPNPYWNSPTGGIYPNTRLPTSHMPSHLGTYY
In a few lines:
as §1

Another assay has as its target ELF1 (Homo sapiens, UniProt P32519 1-619). In a few lines:
as §1

A further assay has as its target T4, EHF (Homo sapiens, UniProt Q9NZC4 1-300).
T4 sequence: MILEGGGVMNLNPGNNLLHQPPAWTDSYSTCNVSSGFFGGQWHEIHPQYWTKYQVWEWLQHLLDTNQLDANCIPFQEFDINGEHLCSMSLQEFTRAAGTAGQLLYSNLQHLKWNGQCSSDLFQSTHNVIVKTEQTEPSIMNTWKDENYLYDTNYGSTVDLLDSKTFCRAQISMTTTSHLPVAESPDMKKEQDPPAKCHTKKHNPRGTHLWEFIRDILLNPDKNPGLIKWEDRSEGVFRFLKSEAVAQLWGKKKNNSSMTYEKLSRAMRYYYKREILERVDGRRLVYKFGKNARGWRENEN
The method, boiled down:
as §1

The target in a further assay is SPI1 (Homo sapiens, UniProt P17947 1-270). The method, boiled down:
as §1

For another assay, the target named is T5, FEV (Homo sapiens, UniProt Q99581 1-238).
T5 sequence: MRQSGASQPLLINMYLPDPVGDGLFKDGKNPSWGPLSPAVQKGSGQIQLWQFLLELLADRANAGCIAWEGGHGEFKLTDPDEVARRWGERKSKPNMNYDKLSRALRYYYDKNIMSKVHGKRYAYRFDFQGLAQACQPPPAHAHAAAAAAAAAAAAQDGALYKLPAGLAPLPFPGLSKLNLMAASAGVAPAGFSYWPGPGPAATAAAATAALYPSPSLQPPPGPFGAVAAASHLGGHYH
In a few lines: as §1

The next assay addresses ETV5 (Homo sapiens, UniProt P41161 1-510). The method, boiled down:
as §1

The next assay has as its target ELF4 (Homo sapiens, UniProt Q99607 1-663). In a few lines:
as §1

The target in a further assay is T6, ELK4 (Homo sapiens, UniProt P28324-2 1-405).
T6 sequence: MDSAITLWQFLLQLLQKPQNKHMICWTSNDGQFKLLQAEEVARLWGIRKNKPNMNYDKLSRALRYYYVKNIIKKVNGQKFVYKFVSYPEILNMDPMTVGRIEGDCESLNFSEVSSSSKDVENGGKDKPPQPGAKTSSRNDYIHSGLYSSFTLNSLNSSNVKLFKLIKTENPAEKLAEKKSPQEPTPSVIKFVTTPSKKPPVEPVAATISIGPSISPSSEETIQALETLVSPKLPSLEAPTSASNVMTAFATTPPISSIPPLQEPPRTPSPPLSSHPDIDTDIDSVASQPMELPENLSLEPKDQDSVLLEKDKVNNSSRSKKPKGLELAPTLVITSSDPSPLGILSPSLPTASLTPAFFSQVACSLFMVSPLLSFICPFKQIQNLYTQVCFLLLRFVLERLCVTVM
In a few lines:
as §1

For a further assay, the target named is T7, ETV2 (Homo sapiens, UniProt O00321 1-342).
T7 sequence: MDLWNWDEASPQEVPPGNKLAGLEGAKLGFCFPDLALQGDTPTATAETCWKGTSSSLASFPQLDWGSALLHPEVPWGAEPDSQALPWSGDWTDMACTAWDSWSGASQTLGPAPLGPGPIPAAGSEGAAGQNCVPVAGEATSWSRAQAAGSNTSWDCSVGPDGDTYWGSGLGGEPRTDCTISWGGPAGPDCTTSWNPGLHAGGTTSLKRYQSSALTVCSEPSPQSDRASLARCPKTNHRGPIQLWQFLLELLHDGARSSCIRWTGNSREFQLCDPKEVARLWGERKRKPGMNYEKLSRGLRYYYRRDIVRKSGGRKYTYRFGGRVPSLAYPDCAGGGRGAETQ
The method, boiled down:
as §1

A further assay addresses T8, ELF3 (Homo sapiens, UniProt P78545 1-371).
T8 sequence: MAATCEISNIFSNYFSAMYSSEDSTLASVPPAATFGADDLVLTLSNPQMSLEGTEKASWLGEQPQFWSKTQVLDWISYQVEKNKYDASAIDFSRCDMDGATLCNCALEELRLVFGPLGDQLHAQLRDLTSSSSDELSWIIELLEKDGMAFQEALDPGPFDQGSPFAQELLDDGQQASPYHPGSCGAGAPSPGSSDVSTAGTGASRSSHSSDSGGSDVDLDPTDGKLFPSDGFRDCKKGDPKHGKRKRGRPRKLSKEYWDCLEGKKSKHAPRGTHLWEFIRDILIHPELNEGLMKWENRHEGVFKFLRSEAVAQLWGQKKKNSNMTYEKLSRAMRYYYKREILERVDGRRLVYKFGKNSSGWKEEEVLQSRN
In a few lines: as §1

The target in a further assay is ETV1 (Homo sapiens, UniProt P50549 1-477). In a few lines:
as §1

A further assay addresses T9, ERF (Homo sapiens, UniProt P50548 1-548).
T9 sequence: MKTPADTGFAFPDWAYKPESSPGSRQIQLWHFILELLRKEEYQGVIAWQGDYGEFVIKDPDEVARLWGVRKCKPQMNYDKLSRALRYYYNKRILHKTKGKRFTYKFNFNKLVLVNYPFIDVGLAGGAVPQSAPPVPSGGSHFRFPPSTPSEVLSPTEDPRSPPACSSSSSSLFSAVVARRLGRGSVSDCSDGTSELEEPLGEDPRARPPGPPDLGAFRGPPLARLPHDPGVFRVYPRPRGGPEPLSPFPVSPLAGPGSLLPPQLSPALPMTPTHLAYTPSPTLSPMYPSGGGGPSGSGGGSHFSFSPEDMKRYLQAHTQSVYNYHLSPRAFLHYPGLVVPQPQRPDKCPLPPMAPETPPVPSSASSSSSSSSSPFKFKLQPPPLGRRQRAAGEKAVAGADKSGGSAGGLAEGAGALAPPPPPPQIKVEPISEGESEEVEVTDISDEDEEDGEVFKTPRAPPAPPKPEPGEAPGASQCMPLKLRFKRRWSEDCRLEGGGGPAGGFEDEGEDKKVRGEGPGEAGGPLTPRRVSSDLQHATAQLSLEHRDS
The method, boiled down: as §1

The target of the next assay is T10, ETV3L (Homo sapiens, UniProt Q6ZN32 1-361).
T10 sequence: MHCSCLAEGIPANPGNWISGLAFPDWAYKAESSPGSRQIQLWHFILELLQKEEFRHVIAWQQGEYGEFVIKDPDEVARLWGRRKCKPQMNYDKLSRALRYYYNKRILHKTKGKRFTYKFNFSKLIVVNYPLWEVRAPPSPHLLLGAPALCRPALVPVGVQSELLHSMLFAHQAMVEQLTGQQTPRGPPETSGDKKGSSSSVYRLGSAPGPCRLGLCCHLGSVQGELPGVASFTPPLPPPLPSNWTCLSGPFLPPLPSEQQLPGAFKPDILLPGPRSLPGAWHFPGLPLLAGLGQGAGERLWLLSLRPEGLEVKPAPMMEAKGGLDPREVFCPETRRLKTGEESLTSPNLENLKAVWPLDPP
In a few lines:
as §1

The next assay concerns the target T11, ETS2 (Homo sapiens, UniProt P15036 1-469).
T11 sequence: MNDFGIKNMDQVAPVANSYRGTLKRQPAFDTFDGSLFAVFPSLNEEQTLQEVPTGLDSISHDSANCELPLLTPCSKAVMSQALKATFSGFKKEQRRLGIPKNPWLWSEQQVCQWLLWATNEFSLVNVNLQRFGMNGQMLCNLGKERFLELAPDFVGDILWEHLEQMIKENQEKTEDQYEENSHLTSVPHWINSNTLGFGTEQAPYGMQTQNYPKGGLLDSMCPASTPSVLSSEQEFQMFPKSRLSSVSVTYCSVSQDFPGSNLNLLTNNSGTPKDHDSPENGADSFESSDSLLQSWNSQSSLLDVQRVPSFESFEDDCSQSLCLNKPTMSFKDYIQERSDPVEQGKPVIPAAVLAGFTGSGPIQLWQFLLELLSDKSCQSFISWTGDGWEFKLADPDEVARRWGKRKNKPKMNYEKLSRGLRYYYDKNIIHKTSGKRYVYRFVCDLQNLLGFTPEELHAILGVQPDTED
The method, boiled down: as §1

Another assay concerns the target T12, ETV7 (Homo sapiens, UniProt Q9Y603 1-341).
T12 sequence: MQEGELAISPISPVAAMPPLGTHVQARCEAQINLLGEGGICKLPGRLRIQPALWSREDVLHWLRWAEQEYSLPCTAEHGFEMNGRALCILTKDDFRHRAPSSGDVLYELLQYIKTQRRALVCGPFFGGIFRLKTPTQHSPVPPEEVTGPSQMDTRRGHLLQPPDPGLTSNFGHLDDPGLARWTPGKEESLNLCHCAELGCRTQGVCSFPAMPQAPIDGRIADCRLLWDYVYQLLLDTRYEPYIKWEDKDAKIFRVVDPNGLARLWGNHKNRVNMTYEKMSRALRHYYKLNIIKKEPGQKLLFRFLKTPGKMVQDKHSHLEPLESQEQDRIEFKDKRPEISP
The method, boiled down:
as §1

The target in the next assay is T13, ETV3 (Homo sapiens, UniProt P41162-2 1-143).
T13 sequence: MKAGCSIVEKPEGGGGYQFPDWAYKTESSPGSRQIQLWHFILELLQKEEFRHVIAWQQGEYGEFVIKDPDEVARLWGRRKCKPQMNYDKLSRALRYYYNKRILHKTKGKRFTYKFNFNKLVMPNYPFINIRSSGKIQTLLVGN
In a few lines:
as §1

The target in the next assay is ETV6 (Homo sapiens, UniProt P41212 1-452). The method, boiled down: as §1
ETV6, sequence (P41212 whole entry): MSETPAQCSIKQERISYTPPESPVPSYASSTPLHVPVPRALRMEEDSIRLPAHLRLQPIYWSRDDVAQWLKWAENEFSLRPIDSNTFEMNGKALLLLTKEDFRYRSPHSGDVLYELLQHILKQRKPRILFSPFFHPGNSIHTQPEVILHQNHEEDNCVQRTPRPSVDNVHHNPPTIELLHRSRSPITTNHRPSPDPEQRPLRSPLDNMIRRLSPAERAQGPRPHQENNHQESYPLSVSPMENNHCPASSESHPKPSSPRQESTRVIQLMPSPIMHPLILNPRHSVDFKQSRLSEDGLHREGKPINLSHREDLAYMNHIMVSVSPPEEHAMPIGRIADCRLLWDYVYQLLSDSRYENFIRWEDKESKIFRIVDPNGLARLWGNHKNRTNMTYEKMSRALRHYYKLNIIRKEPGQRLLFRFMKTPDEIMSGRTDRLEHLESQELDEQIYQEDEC

ELF1, sequence (P32519 whole entry): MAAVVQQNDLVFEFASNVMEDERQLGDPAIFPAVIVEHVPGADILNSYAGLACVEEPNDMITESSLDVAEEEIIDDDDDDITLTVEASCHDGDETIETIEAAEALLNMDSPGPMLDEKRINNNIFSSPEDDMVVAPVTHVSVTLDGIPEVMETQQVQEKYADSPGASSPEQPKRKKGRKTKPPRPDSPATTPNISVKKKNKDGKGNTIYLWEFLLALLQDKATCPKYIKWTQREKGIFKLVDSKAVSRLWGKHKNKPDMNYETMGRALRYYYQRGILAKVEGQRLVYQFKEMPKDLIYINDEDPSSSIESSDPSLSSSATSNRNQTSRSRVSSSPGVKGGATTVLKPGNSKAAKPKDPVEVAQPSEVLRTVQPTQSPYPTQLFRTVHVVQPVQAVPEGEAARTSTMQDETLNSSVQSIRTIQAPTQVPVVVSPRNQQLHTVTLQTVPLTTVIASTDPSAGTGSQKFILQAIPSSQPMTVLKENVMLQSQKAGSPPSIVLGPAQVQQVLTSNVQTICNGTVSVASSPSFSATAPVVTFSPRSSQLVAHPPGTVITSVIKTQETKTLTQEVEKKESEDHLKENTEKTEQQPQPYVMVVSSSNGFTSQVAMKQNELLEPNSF
ELF4, sequence (Q99607 whole entry): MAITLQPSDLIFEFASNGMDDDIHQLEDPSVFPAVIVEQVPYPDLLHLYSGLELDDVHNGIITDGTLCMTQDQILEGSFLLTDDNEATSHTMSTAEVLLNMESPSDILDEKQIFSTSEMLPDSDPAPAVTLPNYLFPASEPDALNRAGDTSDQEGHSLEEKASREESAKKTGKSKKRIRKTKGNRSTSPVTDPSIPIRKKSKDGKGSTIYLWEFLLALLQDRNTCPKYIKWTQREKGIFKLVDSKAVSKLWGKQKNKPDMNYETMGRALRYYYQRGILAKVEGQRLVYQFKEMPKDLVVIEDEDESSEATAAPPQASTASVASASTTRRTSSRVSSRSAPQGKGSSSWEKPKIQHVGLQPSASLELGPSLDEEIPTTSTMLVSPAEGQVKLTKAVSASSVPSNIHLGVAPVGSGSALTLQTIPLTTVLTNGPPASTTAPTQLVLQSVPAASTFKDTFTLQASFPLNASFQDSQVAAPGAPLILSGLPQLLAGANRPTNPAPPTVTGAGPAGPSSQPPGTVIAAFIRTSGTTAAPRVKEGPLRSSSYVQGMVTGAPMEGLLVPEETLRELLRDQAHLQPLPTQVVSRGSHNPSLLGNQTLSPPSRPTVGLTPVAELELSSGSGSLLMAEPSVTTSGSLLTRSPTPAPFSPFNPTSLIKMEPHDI
ETV1, sequence (P50549 whole entry): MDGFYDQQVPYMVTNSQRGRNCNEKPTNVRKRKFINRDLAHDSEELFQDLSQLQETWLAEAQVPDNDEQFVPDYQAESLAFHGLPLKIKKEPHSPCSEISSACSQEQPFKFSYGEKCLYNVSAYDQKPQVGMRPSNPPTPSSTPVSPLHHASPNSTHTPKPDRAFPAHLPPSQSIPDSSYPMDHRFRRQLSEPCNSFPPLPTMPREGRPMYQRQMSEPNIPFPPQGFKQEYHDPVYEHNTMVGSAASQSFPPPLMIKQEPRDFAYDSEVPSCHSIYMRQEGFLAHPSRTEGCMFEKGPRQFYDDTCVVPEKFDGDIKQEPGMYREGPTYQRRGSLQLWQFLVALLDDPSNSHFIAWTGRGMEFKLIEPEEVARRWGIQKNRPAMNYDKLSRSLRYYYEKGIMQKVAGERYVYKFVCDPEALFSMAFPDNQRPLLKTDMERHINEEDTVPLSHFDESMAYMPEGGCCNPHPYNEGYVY
ETV5, sequence (P41161 whole entry): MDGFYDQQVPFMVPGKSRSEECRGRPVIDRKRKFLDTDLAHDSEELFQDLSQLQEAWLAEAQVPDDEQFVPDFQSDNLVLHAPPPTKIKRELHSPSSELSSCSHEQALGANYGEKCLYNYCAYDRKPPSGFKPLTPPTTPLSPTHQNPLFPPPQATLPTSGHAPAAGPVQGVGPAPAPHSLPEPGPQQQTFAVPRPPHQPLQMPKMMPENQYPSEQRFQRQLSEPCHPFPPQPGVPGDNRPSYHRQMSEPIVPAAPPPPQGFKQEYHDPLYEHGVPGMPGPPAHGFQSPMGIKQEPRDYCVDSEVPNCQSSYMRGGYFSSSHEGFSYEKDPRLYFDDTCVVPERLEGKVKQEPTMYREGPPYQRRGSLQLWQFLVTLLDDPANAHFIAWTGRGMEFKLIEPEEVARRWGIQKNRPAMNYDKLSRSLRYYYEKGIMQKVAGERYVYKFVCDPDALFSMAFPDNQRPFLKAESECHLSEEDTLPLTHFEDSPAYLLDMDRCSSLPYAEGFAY

As to TCATGT, the binding signal in the assay with ELK1 was 1.17 fold enrichment (6-mer frequency, TF over GST control); in the assay with GABPA, 1.11 fold enrichment (6-mer frequency, TF over GST control); with ERG, 1.1 fold enrichment (6-mer frequency, TF over GST control); with ELF1, 1.15 fold enrichment (6-mer frequency, TF over GST control); with EHF, 1.02 fold enrichment (6-mer frequency, TF over GST control); in the assay with SPI1, 1.15 fold enrichment (6-mer frequency, TF over GST control). Also, the binding signal with FEV was 1.05 fold enrichment (6-mer frequency, TF over GST control); with ETV5 it was 1.16 fold enrichment (6-mer frequency, TF over GST control); with ELF4, 1.1 fold enrichment (6-mer frequency, TF over GST control); with ELK4 it was 1.08 fold enrichment (6-mer frequency, TF over GST control); with ETV2, 1.15 fold enrichment (6-mer frequency, TF over GST control); in the assay with ELF3 it was 1.04 fold enrichment (6-mer frequency, TF over GST control). The binding signal is 1.27 fold enrichment (6-mer frequency, TF over GST control) with ETV1; 1.13 fold enrichment (6-mer frequency, TF over GST control) with ERF; 1.15 fold enrichment (6-mer frequency, TF over GST control) with ETV3L; 1.11 fold enrichment (6-mer frequency, TF over GST control) in the assay with ETS2; 1.15 fold enrichment (6-mer frequency, TF over GST control) in the assay with ETV7; 1.14 fold enrichment (6-mer frequency, TF over GST control) in the assay with ETV3. For the same sequence, in the assay with ETV6, the binding signal was 1.08 fold enrichment (6-mer frequency, TF over GST control).
